The supplement of paper PMC11732987, “Enantioselective OTUD7B fragment discovery through chemoproteomics screening and high-throughput optimisation” (Communications Chemistry, 2025)

Columns and labels:
Experiment in all cases: log2 ratio of Biotin-Ahx-Ub-VS probe labelling (fragment/DMSO); higher = less target engagement (more negative = stronger competition), active = hit call of the paper (q ≤ 0.05, log2 ratio ≤ -1)
Details in all cases: compound concentration: 200 uM; treatment time: 3 h
[1] = target: T1, USP19 (UniProt O94966)
T1 sequence (whole entry): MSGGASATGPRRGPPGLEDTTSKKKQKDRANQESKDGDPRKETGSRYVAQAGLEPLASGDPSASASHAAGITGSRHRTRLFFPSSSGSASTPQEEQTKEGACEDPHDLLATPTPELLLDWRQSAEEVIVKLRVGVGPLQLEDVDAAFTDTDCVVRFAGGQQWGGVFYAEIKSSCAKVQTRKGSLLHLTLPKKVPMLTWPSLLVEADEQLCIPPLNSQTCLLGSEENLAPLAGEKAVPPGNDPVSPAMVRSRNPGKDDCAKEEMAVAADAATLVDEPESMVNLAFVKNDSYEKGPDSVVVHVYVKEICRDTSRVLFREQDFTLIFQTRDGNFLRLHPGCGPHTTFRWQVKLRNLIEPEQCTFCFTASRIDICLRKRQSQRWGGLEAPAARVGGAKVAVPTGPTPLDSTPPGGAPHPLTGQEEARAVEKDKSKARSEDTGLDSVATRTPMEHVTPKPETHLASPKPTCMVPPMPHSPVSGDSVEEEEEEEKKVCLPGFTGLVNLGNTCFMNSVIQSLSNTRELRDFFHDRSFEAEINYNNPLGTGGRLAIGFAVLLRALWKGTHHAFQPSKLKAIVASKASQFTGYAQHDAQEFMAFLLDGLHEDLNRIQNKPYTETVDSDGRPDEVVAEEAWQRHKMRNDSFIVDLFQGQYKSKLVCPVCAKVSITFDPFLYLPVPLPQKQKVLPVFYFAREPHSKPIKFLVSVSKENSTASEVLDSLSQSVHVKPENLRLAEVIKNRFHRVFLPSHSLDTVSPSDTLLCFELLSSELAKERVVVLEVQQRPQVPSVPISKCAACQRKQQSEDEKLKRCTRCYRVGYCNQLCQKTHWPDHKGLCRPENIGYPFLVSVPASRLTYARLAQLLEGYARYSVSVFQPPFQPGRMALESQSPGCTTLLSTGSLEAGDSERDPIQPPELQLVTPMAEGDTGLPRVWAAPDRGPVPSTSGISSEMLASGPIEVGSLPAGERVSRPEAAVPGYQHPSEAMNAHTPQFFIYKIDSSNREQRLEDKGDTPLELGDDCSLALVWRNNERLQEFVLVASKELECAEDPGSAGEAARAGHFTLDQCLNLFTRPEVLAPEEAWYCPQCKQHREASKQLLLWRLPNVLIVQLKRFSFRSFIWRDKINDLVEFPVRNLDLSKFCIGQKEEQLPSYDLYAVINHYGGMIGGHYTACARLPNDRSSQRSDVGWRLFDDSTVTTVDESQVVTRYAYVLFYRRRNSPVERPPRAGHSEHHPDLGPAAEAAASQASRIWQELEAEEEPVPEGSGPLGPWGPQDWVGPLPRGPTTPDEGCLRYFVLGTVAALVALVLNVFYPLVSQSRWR
Method in brief: (§1)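 Average log2 ratios of fragment over vehicle were obtained by unpaired t-test from global-median-normalised Spectronaut label-free quantities. Proteins with ≥2 unique peptides were included. HEK293T lysate (495 µg per sample) was treated in triplicate with fragment at 200 µM or vehicle for 3 h, then with Biotin-Ahx-Ub-VS at 0.5 µM final for 1 h, and labelled DUBs were NeutrAvidin-enriched and run by diaPASEF LC-MS/MS.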

[2] = target: USP24 (UniProt Q9UPU5)
Method in brief: as §1

[3] = target: T2, USP25 (UniProt Q9UHP3)
T2 sequence (whole entry): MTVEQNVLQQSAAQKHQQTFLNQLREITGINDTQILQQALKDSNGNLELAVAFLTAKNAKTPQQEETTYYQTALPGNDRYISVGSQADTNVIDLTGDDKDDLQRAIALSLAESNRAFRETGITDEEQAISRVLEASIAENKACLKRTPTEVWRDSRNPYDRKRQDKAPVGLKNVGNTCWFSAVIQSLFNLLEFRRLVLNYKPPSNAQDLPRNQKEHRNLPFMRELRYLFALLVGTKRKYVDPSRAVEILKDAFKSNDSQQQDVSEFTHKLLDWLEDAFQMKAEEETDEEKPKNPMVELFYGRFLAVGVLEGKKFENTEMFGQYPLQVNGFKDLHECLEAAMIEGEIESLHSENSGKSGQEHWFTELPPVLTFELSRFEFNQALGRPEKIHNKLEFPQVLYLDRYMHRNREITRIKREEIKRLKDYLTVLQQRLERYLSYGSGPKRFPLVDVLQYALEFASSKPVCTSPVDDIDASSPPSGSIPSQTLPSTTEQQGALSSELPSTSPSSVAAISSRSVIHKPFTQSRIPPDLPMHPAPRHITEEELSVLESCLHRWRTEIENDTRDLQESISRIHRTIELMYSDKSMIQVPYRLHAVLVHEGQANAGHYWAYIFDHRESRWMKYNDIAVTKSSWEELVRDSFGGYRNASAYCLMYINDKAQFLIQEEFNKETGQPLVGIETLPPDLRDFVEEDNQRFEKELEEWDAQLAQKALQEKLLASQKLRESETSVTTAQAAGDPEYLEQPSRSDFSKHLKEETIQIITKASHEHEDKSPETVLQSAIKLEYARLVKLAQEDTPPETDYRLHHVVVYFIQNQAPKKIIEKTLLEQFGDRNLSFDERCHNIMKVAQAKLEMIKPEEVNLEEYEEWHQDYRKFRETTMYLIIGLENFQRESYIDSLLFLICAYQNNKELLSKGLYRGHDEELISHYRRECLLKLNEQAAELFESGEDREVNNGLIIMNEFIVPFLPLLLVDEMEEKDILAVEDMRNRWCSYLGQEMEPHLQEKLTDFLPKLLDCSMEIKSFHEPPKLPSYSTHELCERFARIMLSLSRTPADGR
Method in brief: as §1

[4] = target: T3, USP28 (UniProt Q96RU2)
T3 sequence (whole entry): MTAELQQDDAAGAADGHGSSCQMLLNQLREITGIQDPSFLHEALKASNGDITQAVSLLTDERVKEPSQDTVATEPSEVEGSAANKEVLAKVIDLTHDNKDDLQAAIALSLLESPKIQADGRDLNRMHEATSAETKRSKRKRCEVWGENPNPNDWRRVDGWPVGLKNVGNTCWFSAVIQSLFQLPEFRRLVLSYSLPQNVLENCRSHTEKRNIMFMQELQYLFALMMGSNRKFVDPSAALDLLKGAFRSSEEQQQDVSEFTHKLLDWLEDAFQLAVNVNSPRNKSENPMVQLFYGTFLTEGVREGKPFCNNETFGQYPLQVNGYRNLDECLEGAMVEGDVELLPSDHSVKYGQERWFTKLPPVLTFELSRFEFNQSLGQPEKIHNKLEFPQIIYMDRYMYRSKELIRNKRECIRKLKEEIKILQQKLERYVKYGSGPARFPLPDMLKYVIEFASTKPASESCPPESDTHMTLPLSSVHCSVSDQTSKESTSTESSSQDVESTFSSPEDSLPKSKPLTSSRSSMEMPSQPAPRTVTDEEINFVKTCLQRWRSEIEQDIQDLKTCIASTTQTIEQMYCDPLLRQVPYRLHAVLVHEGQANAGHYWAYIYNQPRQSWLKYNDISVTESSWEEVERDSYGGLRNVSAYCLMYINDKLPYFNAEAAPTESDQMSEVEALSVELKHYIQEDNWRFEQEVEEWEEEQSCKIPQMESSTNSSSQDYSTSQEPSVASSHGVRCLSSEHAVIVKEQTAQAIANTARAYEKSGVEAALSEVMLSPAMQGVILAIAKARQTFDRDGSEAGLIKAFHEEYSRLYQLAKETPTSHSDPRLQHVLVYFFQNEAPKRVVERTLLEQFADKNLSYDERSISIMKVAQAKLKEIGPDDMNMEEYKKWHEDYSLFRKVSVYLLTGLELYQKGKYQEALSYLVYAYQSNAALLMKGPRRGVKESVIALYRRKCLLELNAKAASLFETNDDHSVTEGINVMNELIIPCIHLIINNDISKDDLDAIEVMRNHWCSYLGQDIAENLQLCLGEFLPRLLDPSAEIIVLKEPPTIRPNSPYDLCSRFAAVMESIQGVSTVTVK
Method in brief: as §1

Measured: log2 ratio of Biotin-Ahx-Ub-VS probe labelling

Sequence of USP24 (Q9UPU5 whole entry): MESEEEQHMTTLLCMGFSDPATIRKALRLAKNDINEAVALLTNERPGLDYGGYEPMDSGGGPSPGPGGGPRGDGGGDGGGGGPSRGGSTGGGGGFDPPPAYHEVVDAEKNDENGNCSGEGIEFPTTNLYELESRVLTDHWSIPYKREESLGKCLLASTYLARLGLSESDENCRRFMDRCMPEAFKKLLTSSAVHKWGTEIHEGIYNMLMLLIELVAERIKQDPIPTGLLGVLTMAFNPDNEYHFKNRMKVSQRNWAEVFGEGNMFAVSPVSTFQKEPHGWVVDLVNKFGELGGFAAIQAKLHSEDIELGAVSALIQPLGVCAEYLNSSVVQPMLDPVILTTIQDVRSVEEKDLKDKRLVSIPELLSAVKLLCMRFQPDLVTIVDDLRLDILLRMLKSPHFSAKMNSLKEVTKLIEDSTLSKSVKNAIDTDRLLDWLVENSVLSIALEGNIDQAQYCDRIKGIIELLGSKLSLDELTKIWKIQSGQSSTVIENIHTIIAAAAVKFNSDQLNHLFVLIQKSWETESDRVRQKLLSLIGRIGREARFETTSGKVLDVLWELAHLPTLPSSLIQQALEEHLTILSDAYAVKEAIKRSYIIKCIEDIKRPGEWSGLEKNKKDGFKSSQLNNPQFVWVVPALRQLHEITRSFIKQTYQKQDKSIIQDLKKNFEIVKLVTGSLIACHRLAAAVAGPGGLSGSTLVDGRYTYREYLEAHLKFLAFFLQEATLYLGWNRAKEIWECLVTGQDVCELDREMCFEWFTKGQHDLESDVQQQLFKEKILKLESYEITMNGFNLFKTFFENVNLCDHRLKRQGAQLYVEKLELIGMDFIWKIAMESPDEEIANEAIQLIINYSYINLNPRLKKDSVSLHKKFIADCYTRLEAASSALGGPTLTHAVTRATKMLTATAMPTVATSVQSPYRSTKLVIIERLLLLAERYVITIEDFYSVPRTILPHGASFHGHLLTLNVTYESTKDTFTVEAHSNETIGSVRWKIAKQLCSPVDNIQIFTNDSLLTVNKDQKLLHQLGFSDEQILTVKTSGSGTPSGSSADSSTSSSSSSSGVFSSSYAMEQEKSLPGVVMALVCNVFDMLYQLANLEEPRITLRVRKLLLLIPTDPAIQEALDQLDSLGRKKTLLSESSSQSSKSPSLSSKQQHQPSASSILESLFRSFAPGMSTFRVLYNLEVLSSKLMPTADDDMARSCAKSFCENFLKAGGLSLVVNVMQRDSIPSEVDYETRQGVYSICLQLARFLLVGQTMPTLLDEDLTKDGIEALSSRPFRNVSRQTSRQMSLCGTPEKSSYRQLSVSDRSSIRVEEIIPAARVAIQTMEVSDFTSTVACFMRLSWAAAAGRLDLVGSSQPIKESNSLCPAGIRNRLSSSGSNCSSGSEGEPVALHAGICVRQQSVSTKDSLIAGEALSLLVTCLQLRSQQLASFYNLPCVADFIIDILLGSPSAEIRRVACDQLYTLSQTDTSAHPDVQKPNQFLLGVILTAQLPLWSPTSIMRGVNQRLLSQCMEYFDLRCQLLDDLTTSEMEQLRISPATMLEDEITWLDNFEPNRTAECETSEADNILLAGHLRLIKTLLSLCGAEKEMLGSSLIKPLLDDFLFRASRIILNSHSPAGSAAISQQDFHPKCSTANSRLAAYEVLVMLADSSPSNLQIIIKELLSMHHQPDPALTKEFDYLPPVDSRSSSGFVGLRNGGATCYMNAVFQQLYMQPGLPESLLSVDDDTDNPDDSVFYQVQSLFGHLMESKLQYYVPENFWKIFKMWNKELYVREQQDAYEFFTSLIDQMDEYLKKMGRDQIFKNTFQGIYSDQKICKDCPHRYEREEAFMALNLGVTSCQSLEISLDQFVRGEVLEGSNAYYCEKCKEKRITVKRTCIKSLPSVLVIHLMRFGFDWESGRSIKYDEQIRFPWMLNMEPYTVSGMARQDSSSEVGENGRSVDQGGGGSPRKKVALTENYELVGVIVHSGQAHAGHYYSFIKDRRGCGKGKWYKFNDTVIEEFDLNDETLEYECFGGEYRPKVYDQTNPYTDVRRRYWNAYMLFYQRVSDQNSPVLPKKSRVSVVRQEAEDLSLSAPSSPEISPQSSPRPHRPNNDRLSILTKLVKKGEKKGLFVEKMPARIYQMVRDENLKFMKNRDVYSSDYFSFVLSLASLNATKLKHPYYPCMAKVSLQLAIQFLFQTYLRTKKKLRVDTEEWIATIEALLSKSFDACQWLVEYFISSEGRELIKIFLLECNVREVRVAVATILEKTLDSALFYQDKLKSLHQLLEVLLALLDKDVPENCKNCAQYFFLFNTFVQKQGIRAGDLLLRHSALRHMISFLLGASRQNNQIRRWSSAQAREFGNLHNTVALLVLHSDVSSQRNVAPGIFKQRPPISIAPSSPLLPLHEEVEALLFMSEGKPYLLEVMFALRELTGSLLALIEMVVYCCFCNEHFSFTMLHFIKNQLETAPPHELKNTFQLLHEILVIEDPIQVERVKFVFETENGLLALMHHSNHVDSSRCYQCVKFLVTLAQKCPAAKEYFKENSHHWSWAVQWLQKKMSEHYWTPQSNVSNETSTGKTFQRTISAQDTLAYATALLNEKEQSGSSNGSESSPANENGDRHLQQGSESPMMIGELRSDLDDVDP

Cc1cnc2[nH]cc(CCNC(=O)CCl)c2c1
inactive: [1] -0.044 | [2] -0.209 | [3] -0.347 | [4] -0.759
